# Screen size: about 62,000 compounds; about 95 (0.2%) were called active. No stated cut-off is given here; in the data, active means inhibition above about 20% (passing the limit was not always enough); inactive means the rest. Shown is part of a subset that was picked to be rich in actives. Where a SMILES comes first, the peptide text is derived from it. [ ]: non-standard residue; d: D form. ξ: configuration not given here. ξV = CC(C)C(N)C(=O)O
# Target: Coagulation factor XII (Homo sapiens) (UniProt P00748)
# Assay: blockers of FXIIa protease activity – biochemical, pooled compound mixtures, fluorogenic substrate, primary screen (AID 684);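 further: 0% = enzyme without compound and 100% = no enzyme blank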
# Conditions: purified FXIIa, at 5 µM, active compounds read high
# Coagulation factor XII (Homo sapiens), sequence (P00748 20-372 limits assumed): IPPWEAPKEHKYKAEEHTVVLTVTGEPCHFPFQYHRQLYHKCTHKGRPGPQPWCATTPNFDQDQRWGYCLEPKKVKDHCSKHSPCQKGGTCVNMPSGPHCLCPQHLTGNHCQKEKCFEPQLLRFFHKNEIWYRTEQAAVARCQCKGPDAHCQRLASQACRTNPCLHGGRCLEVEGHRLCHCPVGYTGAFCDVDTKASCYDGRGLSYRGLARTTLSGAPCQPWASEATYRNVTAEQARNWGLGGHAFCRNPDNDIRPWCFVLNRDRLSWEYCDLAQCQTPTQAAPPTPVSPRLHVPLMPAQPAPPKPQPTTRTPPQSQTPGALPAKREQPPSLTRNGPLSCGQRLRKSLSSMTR
# Coagulation factor XII (Homo sapiens), sequence (P00748 373-615 limits assumed): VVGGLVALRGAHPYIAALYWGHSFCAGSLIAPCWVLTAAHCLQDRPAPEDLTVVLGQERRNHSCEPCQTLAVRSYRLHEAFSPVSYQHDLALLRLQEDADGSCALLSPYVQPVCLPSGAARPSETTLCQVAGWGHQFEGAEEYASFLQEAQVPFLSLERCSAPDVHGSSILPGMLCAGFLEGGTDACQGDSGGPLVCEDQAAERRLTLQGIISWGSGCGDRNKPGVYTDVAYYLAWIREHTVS
row,SMILES,inhibition
1,Cc1ccccc1C(OCC(O)CN1CCCCC1CCO)c1ccccc1 (stereo not given),4.15% (inactive)
2,O=C(O)c1ccc(COCC(F)(F)F)cc1,7.12% (inactive)
3,Cc1ccc(CN2C(=O)CCC2C(=O)NCCCN2CCCCC2C)cc1 (stereo not given),5.07% (inactive)
4,CCN1C(=O)/C(=C\N2CCN(c3cccc(Cl)c3)CC2)SC1=S,20.4% (active)
5,CC1(C)CC(=O)c2sc(N)nc2C1,4.78% (inactive)
6,COc1ccc(N2CCN(CCNC(=O)c3nnc(Cc4c(F)cccc4Cl)o3)CC2)cc1,10.3% (inactive)
7,COc1ccccc1C(=O)C(O)c1ccccc1OC (stereo not given),5.88% (inactive)
8,COCCNC(=O)COc1ccc(C)c(C)c1,1.93% (inactive)
9,CCN(CC)P(=O)(C(NC(=O)OC)C(F)(F)C(F)(F)C(F)(F)C(F)F)N(CC)CC (stereo not given),0.97% (inactive)
10,OCCNCCCCOc1ccccc1F,-11.6% (inactive)
11,CCOc1ccc(NC(=O)N(CCC(C)C)C(C)c2ccco2)cc1 (stereo not given),29.7% (inactive)
12,Cc1cccc(C(=O)Nc2ccc(CC(=O)O)cc2)c1,3.19% (inactive)
13,O=C1CC(N2CCN(C(c3ccccc3)c3ccccc3)CC2)C(=O)N1 (stereo not given),1.87% (inactive)
14,N#CCCN1CCN(S(=O)(=O)c2ccc(S(=O)(=O)NC3CCCCC3)cc2)CC1,4.97% (inactive)
15,CC/C(=N\O)C(C)(C)/[N+]([O-])=C/c1ccc(Br)cc1,8.49% (inactive)
16,C=CCNC(=O)CSc1nc2sc(C)c(C)c2c(=O)[nH]1,7.21% (inactive)
17,COc1ccc(S(=O)(=O)N2CCCC(C(=O)Nc3ccc(NC(=O)c4ccccn4)cc3)C2)cc1 (stereo not given),9.91% (inactive)
18,O=C1Nc2ccccc2C12Nc1ccccc1S2 (stereo not given),-1.23% (inactive)
19,CCCC1CC(C)(C(=O)Cn2[nH]c(=O)ccc2=O)OC1=O (stereo not given),-1.01% (inactive)
20,CCOC(=O)c1sc(NC(=S)n2cc(C)cn2)c(C(=O)OCC)c1C,7.4% (inactive)
21,COCCNC(=O)c1ccccc1-c1nc(-c2ccccc2Cl)no1,6.16% (inactive)
22,c1nnc2c3c4c(sc3ncn12)CCC4,-20.4% (inactive)
23,CC1CCCCC1NC(=O)CSc1nnc(N)s1 (stereo not given),4.21% (inactive)
24,CCC(Sc1nncn1C)C(=O)Nc1nnc(-c2ccc(Cl)cc2)s1 (stereo not given),15.7% (inactive)
25,CCCN1C(=O)C(NS(=O)(=O)c2ccc(N)cc2)(C(F)(F)F)C(C(=O)OC)=C1C (stereo not given),4.13% (inactive)
26,Cc1nc2ccc(NC(=O)N3CCC(c4ccccc4)C3)cc2nc1C (stereo not given),-16.9% (inactive)
27,COC(=O)C1=C(C)Nc2ncnn2C1c1ccco1 (stereo not given),15.1% (inactive)

row,SMILES,inhibition
1,N#Cc1c(N)sc2c1CCN(C(=O)OCc1ccccc1)C2,-18% (inactive)
2,CCn1cc(C(=O)NCC2COc3ccccc3O2)c2cc(OC)c(OC)cc2c1=O (stereo not given),3.64% (inactive)
3,CC(=O)NS(=O)(=O)c1ccccc1,7.57% (inactive)
4,CC(C)Cn1c(CN(Cc2ccccc2)Cc2ccccc2)nc2c1c(=O)n(C)c(=O)n2C,2.03% (inactive)
5,CCOC(=O)Cc1c(C)nc2c(C#N)c(C)nn2c1C,-16% (inactive)
6,O=C(c1cc(-c2ccc(O)cc2)on1)N1CCCc2ccccc21,3.9% (inactive)
7,CCCNC(=O)C1CC(=O)N(c2ccc(OCC(=O)Nc3cccc(C)c3C)cc2)C1 (stereo not given),4.39% (inactive)
8,CCOC(=O)N1CCC(NC(=O)c2cnn3ccccc23)CC1,2.9% (inactive)
9,CC(=O)NCC(=O)N(C)C(C(=O)Nc1ccc2c(c1)OCCO2)c1ccccc1 (stereo not given),16.7% (inactive)
10,Cc1ccc(SCc2cc(=O)[nH]c(N3CCCCC3)n2)cc1,3.87% (inactive)
11,Nn1c(SCC(=O)NC(=O)NC2CCCC2)nnc1-c1ccccc1F,3.32% (inactive)
12,O=C(CCS(=O)(=O)c1ccccc1)Nc1nc2c(s1)CCCC2,24.1% (inactive)
13,CCCn1c(SCC(N)=O)nnc1C(C)C,-14.3% (inactive)
14,Cc1noc(C)c1S(=O)(=O)N(CC(=O)NCc1ccc(Cl)cc1)c1ccc2c(c1)OCO2,-1.99% (inactive)
15,CCS(=O)(=O)n1nc(-c2ccccc2)nc1SCc1ccccc1,6.08% (inactive)
16,Cc1cccc(CSc2nnc(Cn3c(=O)sc4ccccc43)n2C)c1,0.99% (inactive)
17,CC(=O)NC(C(=O)NCC(N)=O)C(C)C (stereo not given) (Ac-[ξV]-Gly-NH2),1.26% (inactive)
18,Cc1ccc2[nH]c(=O)c(-c3nc4c(C)cccn4c3NCc3ccco3)cc2c1,-0.355% (inactive)
19,COC(=O)CSc1nc(C2CC2)nc2ccccc12,-5.91% (inactive)
20,Cc1ccc(Nc2cc(=O)n(C3CCCCC3)c(=O)[nH]2)cc1C,5.68% (inactive)
21,CC(NC(=O)c1ccc(Cl)cc1)C(=O)N1CCCCC1 (stereo not given),6.69% (inactive)
22,CCc1nc(C)cn1S(=O)(=O)c1cc(OC)c(C)cc1C,9.21% (inactive)
23,CCn1c(SCC(=O)Nc2ccc3c(c2)OCCO3)nc2c(c1=O)SC(C)C2 (stereo not given),11.3% (inactive)
24,CC12CCC(C(=O)N3CCN(c4ncccn4)CC3)(c3nc4ccccc4nc31)C2(C)C (stereo not given),11.8% (inactive)
25,Cc1csc(NC(=O)CN2CCCCCC2)n1,7.17% (inactive)
26,CCOCC(=O)NCc1ccc2c(c1)cc(C)n2C,5.58% (inactive)
27,Cc1ccc(-n2ncc3c(=O)[nH]cnc32)c(C)c1,20.5% (active)

row,SMILES,inhibition
1,Cc1cc(N(C)C)cc(C)[n+]1[O-],-12% (inactive)
2,O=C(NCc1cccnc1)c1cn(-c2ccccc2)nc1-c1cccs1,5.99% (inactive)
3,COc1ccc(-n2ncc3c(N4CCCc5ccccc54)ncnc32)cc1,-15% (inactive)
4,CCCn1nnc2sc3c(c2c1=O)CCC(C)C3 (stereo not given),1.96% (inactive)
5,Cc1c(NC(=O)c2coc(=O)c(Br)c2)c(=O)n(-c2ccccc2)n1C,-0.015% (inactive)
6,O=S(=O)(c1ccccc1)N(CC(O)CN1CCCCC1)c1ccccc1 (stereo not given),10.6% (inactive)
7,Cn1c(=NC(=O)C2CC2)sc2cc(F)cc(F)c21,6.96% (inactive)
8,CCCOC(=O)c1[nH]c2c(c1C)C(=O)CC(c1cc(OC)c(OC)c(OC)c1)C2 (stereo not given),3.98% (inactive)
9,Cc1nnc(SCc2cc(=O)[nH]c(N3CCN(Cc4ccccc4)CC3)n2)s1,2.33% (inactive)
10,C=CCn1c(CSc2nc3ccccc3s2)nnc1SCC(=O)NCc1ccco1,-0.43% (inactive)
11,CC(Sc1sc(=S)sc1SC(C)C(=O)O)C(=O)O (stereo not given),0.39% (inactive)
12,CC(C)CCNc1nc(N2CCCC2)c2c(c1C#N)CCN(C)C2,-51.8% (inactive)
13,COC(=O)c1cc(C(=O)OC)cc(N2C(=O)CC(N3CCN(c4ccccc4)CC3)C2=O)c1 (stereo not given),7.93% (inactive)
14,O=C1C(=O)N(CCN2CCOCC2)C(c2ccccn2)/C1=C(/O)c1ccc(Cl)cc1 (stereo not given),5.72% (inactive)
15,N#Cc1ccc(CSc2nnc(-c3ccccn3)n2-c2ccc(Cl)cc2)cc1,-14.6% (inactive)
16,CC(=O)Nc1ccn(Cc2c(F)cccc2Cl)n1,1.78% (inactive)
17,CCCCC(=O)N(c1ccc(OC)cc1)C1C=CS(=O)(=O)C1 (stereo not given),4.62% (inactive)
18,CCOC(=O)CCC(=O)OCC(=O)NC(C)C1CC2CCC1C2 (stereo not given),20.1% (inactive)
19,N#CC(C(=O)c1ccc(S(=O)(=O)N2CCCCCC2)cc1)c1nc2ccccc2[nH]1 (stereo not given),-9.55% (inactive)
20,Cc1ccc(-n2ncc3c2ncn2nc(-c4ccco4)nc32)c(C)c1,0.945% (inactive)
21,O=C(Nc1c(Cl)cccc1Cl)C1CCC1,-1.33% (inactive)
22,CS(=O)(=O)N(CC(=O)N1CCN(c2cccc(Cl)c2)CC1)c1ccccc1,1.3% (inactive)
23,CC(c1ccco1)N(C(=O)c1ccc(S(=O)(=O)N2CCCCC2)cc1)c1ccccn1 (stereo not given),12% (inactive)
24,CCOC(=O)c1cc2occc2n1CC(=O)N1CCN(C(=O)c2ccco2)CC1,9.63% (inactive)
25,O=C(CN1CCN(S(=O)(=O)/C=C/c2ccccc2)CC1)NC(=O)NCc1ccco1,-1.11% (inactive)
26,O=C(COc1ccccc1)N1CCc2ccccc2C1,9.32% (inactive)
27,COCCNC(=O)CSc1nc2c(n1-c1ccccc1)CCCC2,1.41% (inactive)

row,SMILES,inhibition
1,CC(=O)Nc1ccc(S(=O)(=O)Nc2nc3n(n2)C(c2ccccc2)CC(=O)N3)cc1 (stereo not given),-18.2% (inactive)
2,CCOC(=O)N1CCN(C(=O)Cc2ccc(-n3c(=S)[nH]c4ccccc4c3=O)cc2)CC1,7.08% (inactive)
3,Cc1ccc(-n2ncc3c(N4CCN(c5ccc(F)cc5)CC4)ncnc32)c(C)c1,2.92% (inactive)
4,C=CCn1c(=O)c2ccccc2n2c(SCC(=O)N3CCCc4ccccc43)nnc12,-6.74% (inactive)
5,COC(=O)c1cccc(NC(=O)CSc2nc(C)cc(=O)[nH]2)c1,9.59% (inactive)
6,CCN(CC)c1ccc2cc(C(=O)O)c(=O)oc2c1,-2.87% (inactive)
7,Cc1nn(-c2cc(Cl)ccc2N)c(=O)c2ccccc12,4.62% (inactive)
8,COc1ccc(Cn2cccc(NC(=O)Nc3ccc(C#N)cc3)c2=O)cc1,10.3% (inactive)
9,CC(=O)Cc1nsc(NC(=O)c2csc3c2CCCC3)n1,-19% (inactive)
10,Cc1ccc(Cn2ccc(NC(=O)C3C4CCC(C4)C3C(=O)O)n2)cc1 (stereo not given),-2.65% (inactive)
11,Cc1ccc(S(=O)(=O)C2(S(=O)(=O)c3ccc(C)cc3)CCCC2)cc1,5.75% (inactive)
12,O=C(NCCCNCc1ccccc1)c1ccc(/C=N/O)nc1,1.86% (inactive)
13,COc1cccc(N(CC(=O)Nc2cccc(N(C)S(C)(=O)=O)c2)S(C)(=O)=O)c1,-3.08% (inactive)
14,Cc1ccn2cc(-c3nonc3C)cc2c1,9.55% (inactive)
15,COc1ccc(CC(NC(C)=O)C(=O)NC2CCN(C(=O)Nc3ccc(C#N)cc3)CC2)cc1OC (stereo not given),-19% (inactive)
16,O=C(CCCn1c(=O)[nH]c2cc(Cl)ccc2c1=O)NCCN1CCN(c2ccccc2)CC1,6.45% (inactive)
17,O=C1CCC(=O)N1CCOP1(=O)COc2ccccc2OC1,2.03% (inactive)
18,O=C(CN1CCOCC1)Nc1cc(Cl)ccc1Cl,17.8% (inactive)
19,CCCCOC(=O)Nc1nccs1,0.87% (inactive)
20,CCC1CCCCN1CCNS(=O)(=O)c1ccc2c(c1)CCN2C(C)=O (stereo not given),-15.6% (inactive)
21,CCCC(C)n1[nH]c(=O)c2c(C)cc(C)nc21 (stereo not given),3.26% (inactive)
22,CC(C)Oc1ccc(C2NC(=O)NC2=O)cc1 (stereo not given),-16.2% (inactive)
23,Cc1cc2ccccc2n2c(SCC(=O)N3CCN(C(=O)c4ccco4)CC3)nnc12,-6.12% (inactive)
24,c1csc(CN2CCN(Cc3cccs3)C2c2cccs2)c1,-13.3% (inactive)
